Compound activity deposited in PubChem BioAssay by National Center for Advancing Translational Sciences (NCATS).
12-LOX inh: inhibitors of human 12S-lipoxygenase ALOX12; Potency, µM (top dose mostly 108 µM), usual class: inhibitors; 1.1% of 580,000 active; purified 12hLO, xylenol orange hydroperoxide absorbance; P18054
Target sequence (P18054 whole entry, looked up): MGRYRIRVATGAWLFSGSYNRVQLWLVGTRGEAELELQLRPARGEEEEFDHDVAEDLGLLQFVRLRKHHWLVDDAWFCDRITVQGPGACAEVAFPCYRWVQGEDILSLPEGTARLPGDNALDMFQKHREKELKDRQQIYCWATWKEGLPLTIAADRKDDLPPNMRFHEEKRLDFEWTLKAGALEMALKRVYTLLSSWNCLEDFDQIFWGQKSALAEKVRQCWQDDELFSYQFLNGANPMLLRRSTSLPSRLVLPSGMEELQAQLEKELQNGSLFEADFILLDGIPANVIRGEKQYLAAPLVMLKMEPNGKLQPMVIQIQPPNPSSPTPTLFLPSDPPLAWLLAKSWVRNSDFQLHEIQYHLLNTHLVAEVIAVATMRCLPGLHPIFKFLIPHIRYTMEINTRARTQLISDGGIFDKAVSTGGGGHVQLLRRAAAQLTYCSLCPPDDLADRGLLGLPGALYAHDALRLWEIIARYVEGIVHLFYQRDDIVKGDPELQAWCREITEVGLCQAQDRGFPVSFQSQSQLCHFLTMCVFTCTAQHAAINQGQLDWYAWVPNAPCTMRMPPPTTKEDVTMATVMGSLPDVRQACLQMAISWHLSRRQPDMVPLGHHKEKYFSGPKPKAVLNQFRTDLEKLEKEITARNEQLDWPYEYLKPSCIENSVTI
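Hydroperoxide product was detected by ferrous iron/xylenol orange as the 573 to 405 nm absorbance ratio. Arachidonic acid at 40 uM (final) was turned over for 30 min at room temperature by 150 nM human 12hLO, pH 7.0 Hepes buffer, after 15 min compound preincubation.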
HT1080NT lethal: kills 2HG-producing HT-1080-NT fibrosarcoma cells | HT-1080-NT fibrosarcoma viability, CellTiter-Glo ATP luminescence, 48 h | Potency, µM (highest dose often 46.1 µM), actives largely listed as cytotoxic | 1.6% of 360,000 active | AID 686970;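 further: NT is the 2HG producing partner of a matched IDH1 knockdown line; nearly all actives have a fitted effect of over 55% in size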
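Compounds were tested in concentration-response format on HT-1080-NT cells for 48 hours at 37 degrees C. Cell viability came from CellTiter-Glo luminescence; curves were classified by r2, response magnitude and activity.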
DT40 TDP1 no CPT: qHTS for Inhibitors of human tyrosyl-DNA phosphodiesterase 1 (TDP1): qHTS in cells in absence of CPT | Potency, µM (series often up to 46.2 µM), actives largely listed as inhibitors | DT40 Tdp1-/- hTDP1 cells, no CPT, ATP luminescence, 48 h | 15% of 420,000 active | AID 686978, 2013; further: nearly all actives have a fitted effect of over 55% in size
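Chicken DT40 Tdp1-/- cells complemented with human TDP1, screened without camptothecin (DMSO vehicle only), 400 cells/well. Compounds pin-transferred, cells incubated at 37 °C for at least 48 hr. Growth read as ATP-dependent luminescence (CellTiter-Glo, 30 min at RT).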
IL1B secr inh: inhibitors of inflammasome signaling (IL-1 beta secretion) | THP-1 LPS/ATP IL-1B secretion, AlphaLISA, 16 h; stronger effect = lower value | activity change, % at 57.5 µM | 4.7% of 360,000 active | AID 743279; in the data active means activity change below about -50%; inconclusive means mostly about -30% to -49%
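THP-1 cells pretreated 1 hr with compounds (up to 57.5 uM final), then stimulated with LPS (250 ng/mL final) plus ATP (1.25 mM final); secreted IL-1B measured by AlphaLISA after 16 hr, decreased signal indicating inhibition.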
TDP1 cell CPT: growth inhibition of DT40 Tdp1-/-;hTDP1 cells with camptothecin (screen for TDP1 inhibitors); chicken DT40 Tdp1-/-;hTDP1 cells + 20 nM CPT, ATP luminescence, 48 h; Potency, µM (series often up to 46.2 µM), most hits filed as inhibitors; 12% of 420,000 active; further: nearly all actives have a fitted effect of over 55% in size
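Chicken DT40 Tdp1-/- cells stably complemented with human TDP1 were seeded at 400 cells/well in medium containing 20 nM camptothecin, exposed to pin-transferred compounds, and grown at 37 °C for at least 48 hr. Viability was read as ATP luminescence.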
HT1080 IDH1KD tx: HT-1080 IDH1 knockdown cell toxicity (counter line). Potency, µM (top dose mostly 46.1 µM), actives largely listed as cytotoxic. HT-1080 IDH1 knockdown viability, ATP luminescence, 48 h. 2% of 360,000 active
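Luminescent ATP read-out (CellTiter-Glo, 10 min at room temperature) after 48 h compound exposure at 37 °C gave viability of IDH1-knockdown HT-1080 cells. Activity was normalised to DMSO and cell-free wells, then fitted as concentration-response curves.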
A number is an active result; i = inactive; ? = inconclusive; nt = not tested or not shown; [ ] = another dose, or the depositor's remark. This is one part of a sample in which hits are shown more often than they occur. Unless noted, the call rests on the fitted dose curve; in most records, active means well fitted curve in the direction sought with a large enough effect; inconclusive means small, poorly fitted or top-dose-only effect, or another doubt; inactive means no such curve, though single readings can be large; an effect the other way counts as inactive or inconclusive.

SMILES	12-LOX inh	HT1080NT lethal	DT40 TDP1 no CPT	IL1B secr inh	TDP1 cell CPT	HT1080 IDH1KD tx
O=C(O)/C=C/c1c(Cl)cccc1Cl	i	nt	nt	nt	nt	nt
CCOCCOC(=O)c1[nH]c2c(c1C)C(=O)CC(c1ccccc1)C2 (stereo not drawn)	i	0.15µM	0.92µM	i	1.5µM	0.26µM
Cc1cccc(N2CCN([C@H]3CS(=O)(=O)C[C@@H]3S(=O)(=O)c3ccc(Cl)cc3)CC2)c1C	i	nt	nt	nt	nt	nt
O=C(CSCc1cccs1)NCC1CCCO1 (stereo not drawn)	i	nt	nt	nt	nt	nt
CN1CCN(Cc2cc(Cl)c3cccnc3c2OC(=O)c2cccs2)CC1	i	i	4.6µM	i	4.6µM	i
COc1ccc(OC)c(NC(=O)CSc2nnc3ccc4ccccc4n23)c1	i	nt	21µM	nt	?	nt
O=C(NNc1c2ccccc2nc2ccccc12)c1ccc(O)cc1	i	i	?	i	13µM	i
COc1ccccc1CCNC(=O)CSc1nc(Cl)nc2nc[nH]c12	i	nt	nt	nt	nt	nt
O=C(NCC(c1ccc(F)cc1)N1CCOCC1)c1ccc(-c2ccccc2)cc1 (stereo not drawn)	i	i	?	i	16µM	i
CN(CCO)c1cc(Sc2nc3ccccc3s2)c2nonc2c1[N+](=O)[O-]	?	6.3µM	1.8µM	i	2.1µM	5µM
Cc1ccc(-c2cnoc2NC(=O)CSc2nc3c(c(=O)[nH]2)CCCC3)cc1	i	nt	nt	nt	nt	nt
CC(NC(=O)CCSc1nc(-c2ccc3c(c2)OCO3)cc(C(F)(F)F)n1)c1ccccc1 (stereo not drawn)	i	i	?	i	23µM	i
Cc1cc2cc(CNC(=S)Nc3ccc(OC(F)(F)F)cc3)ccc2n1C	39.8µM	i	?	i	?	i
CN(C)c1nc(NCc2ccccc2)nc(N/N=C/c2ccc(Br)cc2)n1	i	i	i	i	i	i
CCc1ccccc1NC(=S)N1CCN(c2ccccn2)CC1	?	i	i	i	i	i
CN(C)[C@@H]1CN(Cc2ccsc2)CC[C@@H]1CNC(=O)C1CC1	i	nt	nt	nt	nt	nt
C=CCn1c(=N)n(CC(=O)OCC)c2ccccc21	i	i	i	i	i	i
O=C(O)c1cc(S(=O)(=O)N2CCN(C(c3ccccc3)c3ccccc3)CC2)ccc1Cl	39.8µM	i	i	i	i	i
COc1ccccc1NC(=O)CCCOc1cc(=O)n(C)c2ccccc12	i	nt	20.6µM	nt	?	nt
COc1ccc(C(NC(=O)c2cccnc2)c2cc(Cl)c3cccnc3c2O)cc1OC (stereo not drawn)	i	21µM	18µM	i	18µM	12µM
COc1cc(Cc2ccc(N)c(OC)c2)ccc1N	i	i	i	i	?	i
CC1(C)CCC(c2ccc(Cl)cc2)=C(CN2CCN(c3ccc(C(=O)NS(=O)(=O)c4ccc(N[C@H](CCN5CCOCC5)CSc5ccccc5)c(S(=O)(=O)C(F)(F)F)c4)cc3)CC2)C1	i	nt	0.32µM	nt	0.45µM	nt
C/C(=N/Nc1ccc(C(=O)O)cc1)c1ccc2c(c1)Nc1ccccc1S2	28.2µM	i	i	i	i	i
CN(C)C(=O)CN(C)c1nc(-c2ccsc2)nc2ccccc12	i	nt	nt	nt	nt	nt
NC(=S)N/N=C1\CCOc2ccc(F)cc21	?	i	16µM	?	?	?
SMILES	12-LOX inh	HT1080NT lethal	DT40 TDP1 no CPT	IL1B secr inh	TDP1 cell CPT	HT1080 IDH1KD tx
COc1ccc(-c2nc(CSCC(=O)Nc3ccc(C#N)cc3)co2)cc1	i	nt	nt	nt	nt	nt
COc1ccccc1CNC(=O)COC(=O)c1cccnc1Nc1cccc(C(F)(F)F)c1	i	nt	nt	nt	nt	nt
COc1ccc(OC)c(NC(=O)COC(=O)c2n[nH]c3ccccc23)c1	i	i[9.24 µM]	16.4µM	i	20.6µM	i
O=C(Nc1nc(-c2ccc(Cl)cc2)cs1)C1=COCCO1	?	i	23µM	-84	23µM	i
CC(=O)Nc1nonc1-c1nnc(SCc2ccc(C)cc2)n1C	i	nt	i	nt	?	nt
Cc1ccc(-c2cc(C(=O)Nc3cccnc3)c3ccccc3n2)o1	10µM	?	?	i	16µM	?
O=C(/C=C/c1cccnc1)NCCc1cccc2ccccc12	i	nt	nt	nt	nt	nt
